This note sets out measurements from ChEMBL document CHEMBL1961873, “Compounds: GSK PKIS; Assays: Nanosyn kinase panel” (2012).

Assay [1] addresses Mast/stem cell growth factor receptor Kit (Homo sapiens) (UniProt P10721). To be noted: at 1 µM.
In assay [2] the test system is Mast/stem cell growth factor receptor Kit (Homo sapiens), P10721 [D816V]. To be noted: at 0.1 µM.
Assay [3] has the same test system. To be noted: at 1 µM.
In assay [4] the test system is Mast/stem cell growth factor receptor Kit (Homo sapiens), P10721 [T670I]. To be noted: at 0.1 µM.
Chain of Mast/stem cell growth factor receptor Kit (Homo sapiens), P10721 [T670I] (P10721 whole entry T670I): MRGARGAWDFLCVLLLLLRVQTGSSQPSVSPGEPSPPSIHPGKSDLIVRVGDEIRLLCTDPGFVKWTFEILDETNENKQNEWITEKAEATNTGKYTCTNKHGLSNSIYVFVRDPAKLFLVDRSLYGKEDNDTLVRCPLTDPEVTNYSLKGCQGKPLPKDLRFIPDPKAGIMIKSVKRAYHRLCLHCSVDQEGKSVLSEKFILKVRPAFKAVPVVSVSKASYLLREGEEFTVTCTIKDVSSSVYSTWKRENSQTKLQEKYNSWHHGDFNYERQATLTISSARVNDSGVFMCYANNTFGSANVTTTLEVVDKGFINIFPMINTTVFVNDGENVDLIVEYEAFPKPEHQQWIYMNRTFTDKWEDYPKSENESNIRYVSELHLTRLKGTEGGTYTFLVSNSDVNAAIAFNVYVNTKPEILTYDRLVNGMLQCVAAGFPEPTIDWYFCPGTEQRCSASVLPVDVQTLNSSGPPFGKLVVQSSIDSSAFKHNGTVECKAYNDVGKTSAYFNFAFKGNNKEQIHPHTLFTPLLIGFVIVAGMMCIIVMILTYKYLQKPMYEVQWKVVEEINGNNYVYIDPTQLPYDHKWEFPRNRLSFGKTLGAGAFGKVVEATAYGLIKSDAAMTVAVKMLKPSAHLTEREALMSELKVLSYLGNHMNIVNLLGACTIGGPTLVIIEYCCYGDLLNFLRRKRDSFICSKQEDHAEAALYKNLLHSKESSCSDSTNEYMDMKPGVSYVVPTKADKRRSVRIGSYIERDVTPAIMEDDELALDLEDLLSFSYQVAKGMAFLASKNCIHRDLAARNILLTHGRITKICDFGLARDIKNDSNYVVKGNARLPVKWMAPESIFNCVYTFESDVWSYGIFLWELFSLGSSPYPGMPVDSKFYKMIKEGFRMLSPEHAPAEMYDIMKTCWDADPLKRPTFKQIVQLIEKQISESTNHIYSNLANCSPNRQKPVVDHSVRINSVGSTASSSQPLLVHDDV
The test system is the same in assay [5]. To be noted: at 1 µM.
Assay [6] concerns Mast/stem cell growth factor receptor Kit (Homo sapiens), P10721 [V560G]. To be noted: at 0.1 µM.
Chain of Mast/stem cell growth factor receptor Kit (Homo sapiens), P10721 [V560G] (P10721 whole entry V560G): as the sequence (P10721 whole entry T670I) above, with V560G, I670T counted along it
The test system is the same in assay [7]. To be noted: at 1 µM.
The target in assay [8] is Tyrosine-protein kinase Lck (Homo sapiens) (UniProt P06239). To be noted: at 0.1 µM.
Chain of Tyrosine-protein kinase Lck (Homo sapiens) (P06239 2-509 limits assumed): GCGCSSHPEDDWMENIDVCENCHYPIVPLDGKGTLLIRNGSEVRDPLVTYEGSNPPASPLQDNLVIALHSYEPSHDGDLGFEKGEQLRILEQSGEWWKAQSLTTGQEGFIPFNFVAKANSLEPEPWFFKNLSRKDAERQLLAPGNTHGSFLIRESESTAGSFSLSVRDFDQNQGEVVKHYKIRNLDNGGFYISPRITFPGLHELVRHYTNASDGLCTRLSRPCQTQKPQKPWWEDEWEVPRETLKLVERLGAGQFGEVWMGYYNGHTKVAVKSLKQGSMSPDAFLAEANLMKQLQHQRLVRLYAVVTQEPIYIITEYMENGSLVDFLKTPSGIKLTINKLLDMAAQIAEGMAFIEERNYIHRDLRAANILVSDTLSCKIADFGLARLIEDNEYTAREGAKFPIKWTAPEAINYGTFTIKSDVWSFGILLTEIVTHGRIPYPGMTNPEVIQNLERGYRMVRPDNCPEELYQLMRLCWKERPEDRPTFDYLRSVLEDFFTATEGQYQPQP
Assay [9] shares this target. To be noted: at 1 µM.
The target of assay [10] is Leukocyte tyrosine kinase receptor (Homo sapiens) (UniProt P29376). To be noted: at 0.1 µM.
Chain of Leukocyte tyrosine kinase receptor (Homo sapiens) (P29376 whole entry): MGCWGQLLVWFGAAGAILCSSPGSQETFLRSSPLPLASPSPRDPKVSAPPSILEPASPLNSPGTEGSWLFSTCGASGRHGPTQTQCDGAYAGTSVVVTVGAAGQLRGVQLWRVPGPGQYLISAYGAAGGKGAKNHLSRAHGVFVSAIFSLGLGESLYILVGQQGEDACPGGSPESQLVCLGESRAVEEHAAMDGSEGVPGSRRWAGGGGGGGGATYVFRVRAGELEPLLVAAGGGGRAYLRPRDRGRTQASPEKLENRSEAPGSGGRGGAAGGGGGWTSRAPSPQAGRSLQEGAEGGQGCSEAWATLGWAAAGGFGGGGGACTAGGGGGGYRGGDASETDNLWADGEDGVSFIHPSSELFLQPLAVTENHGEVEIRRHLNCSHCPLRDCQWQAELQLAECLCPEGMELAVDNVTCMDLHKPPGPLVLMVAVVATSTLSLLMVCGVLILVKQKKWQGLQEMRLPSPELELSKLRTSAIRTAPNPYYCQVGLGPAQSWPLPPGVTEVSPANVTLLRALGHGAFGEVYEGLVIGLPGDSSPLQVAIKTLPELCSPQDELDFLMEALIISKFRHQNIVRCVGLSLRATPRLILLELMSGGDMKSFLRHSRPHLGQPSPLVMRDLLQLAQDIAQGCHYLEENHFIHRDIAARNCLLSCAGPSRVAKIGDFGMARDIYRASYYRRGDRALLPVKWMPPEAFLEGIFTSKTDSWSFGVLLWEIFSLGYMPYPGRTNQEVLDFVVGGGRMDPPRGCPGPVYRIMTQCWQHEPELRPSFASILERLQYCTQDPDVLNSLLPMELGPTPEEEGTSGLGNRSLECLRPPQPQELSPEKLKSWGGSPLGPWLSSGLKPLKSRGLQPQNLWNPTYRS
Assay [11] has the same target. To be noted: at 1 µM.
For assay [12], the target named is Tyrosine-protein kinase Lyn (Homo sapiens) (UniProt P07948). To be noted: at 0.1 µM.
Chain of Tyrosine-protein kinase Lyn (Homo sapiens) (P07948 2-512 limits assumed): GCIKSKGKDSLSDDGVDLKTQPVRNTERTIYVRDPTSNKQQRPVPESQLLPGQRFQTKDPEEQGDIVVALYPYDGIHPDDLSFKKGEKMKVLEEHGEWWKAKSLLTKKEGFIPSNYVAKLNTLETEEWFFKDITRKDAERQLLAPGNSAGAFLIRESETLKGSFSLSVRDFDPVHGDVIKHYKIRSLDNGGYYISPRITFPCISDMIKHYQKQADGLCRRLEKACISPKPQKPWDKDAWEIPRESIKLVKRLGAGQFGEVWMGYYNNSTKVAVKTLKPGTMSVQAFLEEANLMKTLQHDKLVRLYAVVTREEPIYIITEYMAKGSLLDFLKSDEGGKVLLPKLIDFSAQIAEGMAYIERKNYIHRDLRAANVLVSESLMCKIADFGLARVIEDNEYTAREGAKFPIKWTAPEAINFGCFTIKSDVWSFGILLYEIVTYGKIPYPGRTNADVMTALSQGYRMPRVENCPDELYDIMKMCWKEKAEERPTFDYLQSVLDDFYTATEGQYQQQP
The target is the same in assay [13]. To be noted: at 1 µM.
The target is the same in assay [14]. To be noted: at 0.1 µM. This is another data set of the same source.
Assay [15] shares this target. To be noted: at 1 µM. The source holds these as a separate data set.
Assay [16] has as its target T1, Tyrosine-protein kinase Mer (Homo sapiens) (UniProt Q12866).
T1 sequence (whole entry): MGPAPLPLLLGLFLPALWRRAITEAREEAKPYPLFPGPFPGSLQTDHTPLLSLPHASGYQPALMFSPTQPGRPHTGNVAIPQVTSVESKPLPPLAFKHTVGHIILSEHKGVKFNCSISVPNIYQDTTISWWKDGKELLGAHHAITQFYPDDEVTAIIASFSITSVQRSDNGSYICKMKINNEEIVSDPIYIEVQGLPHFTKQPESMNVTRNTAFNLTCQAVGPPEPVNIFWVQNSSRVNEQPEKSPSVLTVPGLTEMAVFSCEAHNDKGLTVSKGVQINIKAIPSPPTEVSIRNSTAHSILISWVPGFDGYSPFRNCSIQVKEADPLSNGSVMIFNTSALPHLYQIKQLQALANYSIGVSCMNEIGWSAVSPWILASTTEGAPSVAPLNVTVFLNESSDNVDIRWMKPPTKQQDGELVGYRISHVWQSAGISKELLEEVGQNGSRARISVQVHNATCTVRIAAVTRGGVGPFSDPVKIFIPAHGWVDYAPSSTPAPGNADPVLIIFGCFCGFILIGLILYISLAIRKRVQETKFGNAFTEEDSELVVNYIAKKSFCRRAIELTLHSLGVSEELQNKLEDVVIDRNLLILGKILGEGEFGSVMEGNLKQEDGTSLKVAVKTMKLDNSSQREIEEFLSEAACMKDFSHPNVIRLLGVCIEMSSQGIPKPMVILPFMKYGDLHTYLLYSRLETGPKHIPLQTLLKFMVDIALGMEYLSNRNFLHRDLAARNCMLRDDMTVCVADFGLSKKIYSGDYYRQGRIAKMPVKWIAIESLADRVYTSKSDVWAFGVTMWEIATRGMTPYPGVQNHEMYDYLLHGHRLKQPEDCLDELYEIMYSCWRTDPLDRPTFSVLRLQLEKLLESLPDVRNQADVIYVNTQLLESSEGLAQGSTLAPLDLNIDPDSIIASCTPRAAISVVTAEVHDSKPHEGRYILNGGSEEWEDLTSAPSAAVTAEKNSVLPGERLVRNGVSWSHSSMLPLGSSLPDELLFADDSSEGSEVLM
To be noted: at 0.1 µM.

In assay [17] the target is T1, Tyrosine-protein kinase Mer (Homo sapiens). To be noted: at 1 µM.
For assay [18], the target named is Hepatocyte growth factor receptor (Homo sapiens) (UniProt P08581). To be noted: at 0.1 µM.
Chain of Hepatocyte growth factor receptor (Homo sapiens) (P08581 whole entry): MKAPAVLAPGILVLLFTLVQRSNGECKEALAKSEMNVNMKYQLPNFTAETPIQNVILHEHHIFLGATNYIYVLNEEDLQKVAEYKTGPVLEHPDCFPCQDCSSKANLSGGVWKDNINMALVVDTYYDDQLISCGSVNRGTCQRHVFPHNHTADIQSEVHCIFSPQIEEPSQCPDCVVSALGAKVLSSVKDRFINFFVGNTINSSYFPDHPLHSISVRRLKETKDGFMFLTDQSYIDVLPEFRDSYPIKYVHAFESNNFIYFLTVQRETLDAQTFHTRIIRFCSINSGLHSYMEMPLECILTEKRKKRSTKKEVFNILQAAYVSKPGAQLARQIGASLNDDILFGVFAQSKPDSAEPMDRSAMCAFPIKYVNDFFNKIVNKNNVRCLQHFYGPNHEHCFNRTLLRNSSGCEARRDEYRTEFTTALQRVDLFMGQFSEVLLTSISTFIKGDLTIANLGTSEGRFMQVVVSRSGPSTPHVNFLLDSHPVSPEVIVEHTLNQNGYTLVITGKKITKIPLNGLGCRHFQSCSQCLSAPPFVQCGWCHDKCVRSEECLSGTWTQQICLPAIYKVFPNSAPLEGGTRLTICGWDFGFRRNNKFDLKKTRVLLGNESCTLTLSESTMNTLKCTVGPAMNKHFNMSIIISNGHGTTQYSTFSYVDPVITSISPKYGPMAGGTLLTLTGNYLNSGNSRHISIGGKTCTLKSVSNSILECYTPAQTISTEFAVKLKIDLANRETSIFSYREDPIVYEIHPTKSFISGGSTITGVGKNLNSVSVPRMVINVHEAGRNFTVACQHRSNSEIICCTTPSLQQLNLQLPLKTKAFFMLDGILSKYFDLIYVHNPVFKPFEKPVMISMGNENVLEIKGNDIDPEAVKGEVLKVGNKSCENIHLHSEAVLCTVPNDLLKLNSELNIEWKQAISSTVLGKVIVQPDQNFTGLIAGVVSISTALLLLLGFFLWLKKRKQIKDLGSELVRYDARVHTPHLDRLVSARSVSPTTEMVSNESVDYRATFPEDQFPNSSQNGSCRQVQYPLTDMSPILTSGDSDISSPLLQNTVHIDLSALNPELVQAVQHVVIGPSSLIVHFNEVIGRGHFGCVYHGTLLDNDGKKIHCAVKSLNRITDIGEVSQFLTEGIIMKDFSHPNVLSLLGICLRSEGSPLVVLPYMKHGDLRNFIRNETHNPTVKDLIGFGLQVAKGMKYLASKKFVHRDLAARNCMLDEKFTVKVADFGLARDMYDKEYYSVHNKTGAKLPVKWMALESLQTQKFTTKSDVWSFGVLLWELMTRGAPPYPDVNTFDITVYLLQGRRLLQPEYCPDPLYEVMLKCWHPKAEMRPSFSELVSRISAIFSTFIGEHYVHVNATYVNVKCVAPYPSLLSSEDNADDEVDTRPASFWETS
Assay [19] shares this target. To be noted: at 1 µM.
Assay [20] deals with T2, Muscle, skeletal receptor tyrosine-protein kinase (Homo sapiens) (UniProt O15146).
T2 sequence (whole entry): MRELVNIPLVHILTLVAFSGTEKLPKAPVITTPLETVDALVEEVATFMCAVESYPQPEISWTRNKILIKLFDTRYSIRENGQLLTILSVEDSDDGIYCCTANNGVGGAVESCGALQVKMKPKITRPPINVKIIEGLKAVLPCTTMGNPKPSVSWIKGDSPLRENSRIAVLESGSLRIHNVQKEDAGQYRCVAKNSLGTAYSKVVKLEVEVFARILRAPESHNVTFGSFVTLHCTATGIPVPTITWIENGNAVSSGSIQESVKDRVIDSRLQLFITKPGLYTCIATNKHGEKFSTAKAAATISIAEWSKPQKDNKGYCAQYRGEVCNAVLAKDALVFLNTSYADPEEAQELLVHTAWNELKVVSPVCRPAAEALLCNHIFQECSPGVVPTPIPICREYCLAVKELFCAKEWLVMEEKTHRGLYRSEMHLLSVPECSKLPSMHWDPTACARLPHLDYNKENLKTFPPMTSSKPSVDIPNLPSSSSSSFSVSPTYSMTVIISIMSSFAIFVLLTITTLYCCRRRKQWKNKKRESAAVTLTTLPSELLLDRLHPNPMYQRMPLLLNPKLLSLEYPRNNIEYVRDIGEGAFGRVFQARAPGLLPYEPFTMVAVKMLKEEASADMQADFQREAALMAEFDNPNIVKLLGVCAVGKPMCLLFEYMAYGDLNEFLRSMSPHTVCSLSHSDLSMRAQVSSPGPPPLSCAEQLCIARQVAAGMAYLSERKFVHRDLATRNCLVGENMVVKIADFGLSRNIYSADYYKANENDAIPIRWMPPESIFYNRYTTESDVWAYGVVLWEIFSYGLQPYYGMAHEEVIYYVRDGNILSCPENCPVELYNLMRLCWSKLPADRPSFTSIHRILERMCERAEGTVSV
To be noted: at 0.1 µM.

Chain of Mast/stem cell growth factor receptor Kit (Homo sapiens), P10721 [D816V] (P10721 whole entry D816V): as the sequence (P10721 whole entry T670I) above, with I670T, D816V counted along it
Chain of Mast/stem cell growth factor receptor Kit (Homo sapiens) (P10721 whole entry): as the sequence (P10721 whole entry T670I) above, with I670T counted along it

By inhibition is commonly meant the relative decrease from the control value, in per cent. On to `CCn1c(-c2nonc2N)nc2ccncc21`, for which the inhibition in assay [1] is -2.36%; in [2], -0.01%; in [3], -2.39%; in assay [4], 0.62%; in [5], 3.05%; in [6] it was -0.14%. The inhibition in assay [7] was -0.33%; in [8], 1.33%; in assay [9] it was 2.29%; in [10] it was 1.29%; in [11], 0.42%; in assay [12] it was 2.64%. Besides, the inhibition in assay [13] is -1.88%; in assay [14], 1.5%; in assay [15], -0.9%; in [16], 0.16%; in assay [17] it was -0.52%; in assay [18], 8.81%. In addition, the inhibition in assay [19] is 2.41%; in assay [20] it was -0.65%.
Regarding `COc1cc2ncn(-c3cc(OCc4ccccc4C(F)(F)F)c(C(N)=O)s3)c2cc1OC`, the inhibition in assay [1] was 20.5%; in assay [2], 5.23%; in assay [3], 7.66%; in assay [4] it was 3.55%; in [5] it was 9.7%; in assay [6], -1.78%. Also, the inhibition turned out to be 2.96% in [7]; 0.99% in [8]; 12.6% in assay [9]; 2.36% in [10]; 4.35% in assay [11]; 6.12% in [12]. The inhibition stood at 21.5% in assay [13]; 3.89% in assay [14]; 17.4% in assay [15]; 2.08% in assay [16]; 9.28% in assay [17]; 4.37% in assay [18]. The inhibition in [19] was 19.5%; in assay [20], 11%.
Regarding `CCCN1CCC(Oc2cc(Nc3nc(Nc4cccc(F)c4C(N)=O)c4cc[nH]c4n3)c(OC)cc2Cl)CC1`, the inhibition in assay [1] is 2.77%; in assay [2], -2.42%; in assay [3], -0.61%; in [4], -1.82%; in [5], 3.06%; in assay [6] it was 5.14%. For the same compound, the inhibition in assay [7] is 6.37%; in assay [8], -0.28%; in [9], 4.94%; in assay [10] it was 16.4%; in assay [11], 68.8%; in [12], 0%. Moreover, the inhibition is 2.61% in assay [13]; -0.77% in assay [14]; 1.89% in [15]; 0.64% in assay [16]; 2.77% in [17]; -1.41% in assay [18]. The inhibition in [19] was -2.15%; in assay [20] it was 3.31%.
Turning to `O=C1NC(=O)C(c2ccc(Cl)cc2)=C1Nc1ccc(Cl)c(C(=O)O)c1`, the inhibition was -0.38% in assay [1]; -3.8% in assay [2]; -3.02% in assay [3]; -0.88% in assay [4]; -1.49% in [5]; 2.75% in assay [6]. For the same compound, the inhibition is 8.56% in assay [7]; -0.44% in assay [8]; 0.35% in assay [9]; -1.15% in [10]; -0.2% in assay [11]; 0.02% in assay [12]. Further, the inhibition was -0.5% in assay [13]; -2.02% in assay [14]; -0.81% in assay [15]; 1.27% in assay [16]; 0.08% in assay [17]; -1.14% in assay [18]. In addition, the inhibition in assay [19] is -0.38%; in assay [20], -1.83%.
As for `CC(C)=Cc1cccc2c1/C(=N/Nc1ccc(S(N)(=O)=O)cc1)C(=O)N2`, the inhibition came to 67.5% in assay [1]; 2.15% in assay [2]; 4.23% in assay [3]; 5.7% in assay [4]; 52.1% in [5]; 4.73% in [6]. The inhibition in assay [7] worked out at 10.1%; in assay [8], 3.66%; in [9] it was 14.7%; in assay [10] it was 1.87%; in [11] it was 11.3%; in [12], 6.78%. For the same compound, the inhibition in [13] was 35.8%; in assay [14], 5.19%; in assay [15] it was 29.9%; in [16], 0.25%; in [17], 3.48%; in assay [18], -0.76%. In addition, the inhibition in [19] amounted to 19.6%; in assay [20], 7%.
For `CS(=O)(=O)CCN(CC#N)Cc1ccc(-c2ccc3ncnc(Nc4ccc(OCc5cccc(F)c5)c(Cl)c4)c3c2)o1`, the inhibition is 0.7% in assay [1]; 3.19% in assay [2]; 2.53% in assay [3]; 2.04% in [4]; 0.88% in assay [5]; -0.55% in assay [6]. Also, the inhibition in assay [7] is -2.04%; in assay [8] it was -1.83%; in assay [9], -3.92%; in assay [10], 1.4%; in assay [11], 1.95%; in assay [12], 2.44%. Moreover, the inhibition in [13] was determined as 3.17%; in [14], 1.32%; in [15], 1.72%; in assay [16], 2.77%; in assay [17], 2.05%; in assay [18], 7.6%. Further, the inhibition in assay [19] was determined as 2.64%; in [20], 1.44%.
